# Measurements taken from PubChem BioAssay (NCI).
# About 83,000 compounds went through this panel and 20% of them were active in at least one assay; those are over-represented in the sample as a whole.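 Growth was measured after 48 h exposure to one concentration of compound in 96-well plates. Values under 10 count as active.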 A number with no mark means an inactive call. Calls of active or inactive are those of the source.
# Assays:
# Assay in all cases: NCI-60 one-dose screen, 48 h (100 = growth as untreated, 0 = no growth, -100 = all killed)
# HCT-15 colon = conditions: 10 µM unless noted
# HT29 colon = conditions: 10 µM unless noted
# SNB-75 CNS = conditions: 10 µM unless noted
# SNB-19 CNS = conditions: 10 µM unless noted
# U251 CNS = conditions: 10 µM unless noted
# PC-3 prostate = conditions: 10 µM unless noted
# SK-MEL-5 melanoma = conditions: 10 µM unless noted
# UACC-62 melanoma = conditions: 10 µM unless noted
# LOX IMVI melanoma = conditions: 10 µM
# SK-MEL-28 melanoma = conditions: 10 µM unless noted
# EKVX NSCLC = conditions: 10 µM unless noted
# SN12C renal = conditions: 10 µM unless noted
# UO-31 renal = conditions: 10 µM unless noted
# ACHN renal = conditions: 10 µM unless noted
# CAKI-1 renal = conditions: 10 µM unless noted
# A498 renal = conditions: 10 µM unless noted
# CCRF-CEM leukemia = conditions: 10 µM unless noted
# MOLT-4 leukemia = conditions: 10 µM unless noted
# SK-MEL-2 melanoma = conditions: 10 µM unless noted
# TK-10 renal = conditions: 10 µM unless noted
Compound,growth (HCT-15 colon),growth (HT29 colon),growth (SNB-75 CNS),growth (SNB-19 CNS),growth (U251 CNS),growth (PC-3 prostate),growth (SK-MEL-5 melanoma),growth (UACC-62 melanoma),growth (LOX IMVI melanoma),growth (SK-MEL-28 melanoma),growth (EKVX NSCLC),growth (SN12C renal),growth (UO-31 renal),growth (ACHN renal),growth (CAKI-1 renal),growth (A498 renal),growth (CCRF-CEM leukemia),growth (MOLT-4 leukemia),growth (SK-MEL-2 melanoma),growth (TK-10 renal)
O=C(CN1C(=O)/C(=C/c2ccccc2F)SC1=S)N1CCOCC1,29.4%,87.1%,106%,91%,91.8%,95.1%,93.9%,76.2%,38%,86.4%,95.9%,72.6%,58.5%,50.3%,85.5%,129%,41.9%,77.7%,,
CN(C)c1nc(NCCNS(=O)(=O)c2ccc(C(=O)/C=C/c3ccc(F)cc3)cc2)nc(Nc2ccc(F)cc2)n1,-91.7% (active),-100% (active),-16.4% (active),-74.8% (active),-100% (active),-75.2% (active),-99.6% (active),-97.1% (active),-100% (active),-100% (active),-49% (active),-99.8% (active),-49.1% (active),-81.2% (active),-51.9% (active),9.88% (active),4.06% (active),-17.2% (active),-90.2% (active),-41.4% (active)
Cn1cc(-c2cc3nc(-c4c[nH]c5ccc(Cl)cc45)cc(N)n3n2)c2ccccc21,-86.2% (active),-80.7% (active),-67.5% (active),-72.3% (active),-83% (active),-80.9% (active),-84.8% (active),-70.9% (active),-80.7% (active),,-88.6% (active),-65.9% (active),-98.6% (active),-100% (active),-94.6% (active),-62.7% (active),-21.5% (active),-36.1% (active),-89.8% (active),-92.1% (active)
N=C1N=C(SCc2nc3ccccc3[nH]2)NC(=O)/C1=C/c1ccc(Cl)cc1,103%,108%,106%,105%,105%,107%,98.3%,90.3%,91.3%,110%,106%,98.6%,70.5%,99.6%,85.9%,122%,100%,99.5%,,143%
CCN(CC)c1ccc(/C=N/Nc2nc(-c3ccc(C)cc3)cs2)c(O)c1,67.2%,83.5%,92.1%,89.6%,90%,70.5%,79.7%,80.6%,88.2%,,79.2%,99.7%,83.2%,96.3%,78%,105%,88.2%,80%,79.7%,86.9%
COc1cc2oc(-c3cccc(C(=O)Nc4ccc(Cl)cc4)c3)cc(=O)c2c(OCC(=O)N[C@@H](Cc2ccccc2)C(=O)O)c1OC,112%,112%,112%,98.2%,109%,97.5%,96.1%,97.8%,83.4%,95.5%,107%,105%,90.8%,97.2%,91.2%,102%,98.9%,110%,116%,
Cc1ccc(-c2nc(C#N)c(S(=O)(=O)N3CCN(S(=O)(=O)c4ccc(Cl)cc4)CC3)o2)cc1,103%,117%,86.3%,68.9%,62.1%,101%,94.4%,83.5%,0.237% (active),98.7%,99%,93.4%,97.3%,43.8%,94.1%,107%,13.1%,75.7%,95.7%,
COc1cc2c(c(OC)c1OC)C(=O)CC(c1cccc(NC(=O)c3cc(NC(=O)[C@H](C)N)ccc3Cl)c1)O2 (stereo partly drawn),24.5%,59.5%,76.1%,67.1%,20.9%,22%,24.9%,34%,15.7%,63%,48.4%,51.8%,46.4%,50.4%,51.5%,80.7%,12.4%,8.42% (active),33.5%,101%
